LDHA inh: blocks human lactate dehydrogenase A; P00338; purified LDHA, NADH/diaphorase-resazurin fluorescence; hits give low values; activity change, % (values are at about 110 or 230 µM); 480,000 compounds, 0.15% hits; AID 1347041; in the data active means activity change below about -30%; inconclusive means mostly about -25% to -30%;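 further: plate controls were DMSO wells for no effect and wells without enzyme for full effect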
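Enzyme activity of human lactate dehydrogenase 5 (2 nM; 0.06 mM NADH, 0.2 mM pyruvate, 5 min, RT) is measured via a resazurin/diaphorase fluorescence readout of residual NADH.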
IL1B secr inh: blocks inflammasome-driven IL-1 beta release. THP-1 LPS/ATP IL-1B secretion, AlphaLISA, 16 h; hits give low values. activity change, % at 57.5 µM. 360,000 compounds, 4.7% hits; in the data active means activity change below about -50%; inconclusive means mostly about -30% to -49%
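Secreted IL-1B measured by AlphaLISA bead assay after 16 h compound exposure of THP-1 cells; compounds (final up to 57.5 uM) added 1 h before LPS (250 ng/mL) and ATP (1.25 mM) stimulation; lower signal means less secretion.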
TDP1 cell noCPT: qHTS for Inhibitors of human tyrosyl-DNA phosphodiesterase 1 (TDP1): qHTS in cells in absence of CPT; Potency, µM (series often up to 46.2 µM), inactives show top-dose activity change, negative = growth inhibition, actives largely listed as inhibitors; DT40 Tdp1-/- hTDP1 cells, no CPT, ATP luminescence, 48 h; 420,000 compounds, 15% hits; further: potency means the concentration at half of the fitted maximal effect; nearly all actives have a fitted effect of over 55% in size
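Stably hTDP1-transfected Tdp1-null chicken DT40 cells were treated with library compounds minus camptothecin and grown for at least 48 hr at 37 °C, after which cellular ATP was quantified by luminescence.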
RORg inh: ROR gamma (mouse) transcription inhibition; 310,000 compounds, 5.4% hits; Drosophila S2 Gal4-RORgamma UAS-luciferase reporter, 20 h; P51450; Potency, µM (top dose mostly 53.6 µM), for inactives: at the highest dose activity change, negative = inhibition, hits mostly inhibitors; further: potency means the concentration at half of the fitted maximal effect; nearly all actives have a fitted effect of over 60% in size
Target sequence (P51450 whole entry, looked up, the tested form may be a part): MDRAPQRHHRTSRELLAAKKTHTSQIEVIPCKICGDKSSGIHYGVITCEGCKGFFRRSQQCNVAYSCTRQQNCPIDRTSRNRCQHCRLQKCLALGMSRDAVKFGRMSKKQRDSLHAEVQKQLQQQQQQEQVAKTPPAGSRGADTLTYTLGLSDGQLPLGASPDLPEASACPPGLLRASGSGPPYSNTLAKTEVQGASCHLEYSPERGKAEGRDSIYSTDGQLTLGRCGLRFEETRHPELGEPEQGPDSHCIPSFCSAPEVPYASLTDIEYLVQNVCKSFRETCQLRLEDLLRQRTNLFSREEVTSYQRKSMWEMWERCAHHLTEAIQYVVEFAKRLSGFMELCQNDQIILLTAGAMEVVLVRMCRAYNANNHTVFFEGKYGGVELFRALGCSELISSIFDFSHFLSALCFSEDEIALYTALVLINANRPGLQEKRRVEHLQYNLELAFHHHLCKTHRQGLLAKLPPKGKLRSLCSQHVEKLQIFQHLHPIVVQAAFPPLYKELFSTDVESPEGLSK
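ROR gamma transcriptional activity was tracked as Gal4-UAS luciferase output in stably transfected Drosophila Schneider cells, with compound added 1 hr before 700 uM copper sulfate induction and a 20 hr ambient-temperature incubation.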
DT40 TDP1 CPT: DT40-hTDP1 cell growth loss with CPT; chicken DT40 Tdp1-/-;hTDP1 cells + 20 nM CPT, ATP luminescence, 48 h; Potency, µM (series often up to 46.2 µM), without a hit: at the top dose activity change, negative = growth inhibition, actives largely listed as inhibitors; 420,000 compounds, 12% hits; further: potency means the concentration at half of the fitted maximal effect; nearly all actives have a fitted effect of over 55% in size
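Cell growth measured by CellTiter-Glo luminescence after a minimum 48 h, 37 C compound exposure with 20 nM CPT in Tdp1-knockout DT40 cells stably expressing hTDP1, seeded 400/well; qHTS titration format.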
Gal4-VP16 FLuc: counter-screen for ROR gamma inhibitors: Gal4-VP16 reporter; Potency, µM (series often up to 53.6 µM), inactives show at the top dose activity, negative = inhibition, usual class: inhibitors; Drosophila S2 Gal4-VP16 UAS-luciferase, luminescence, 20 h; AID 2546; 310,000 compounds, 3.5% hits;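 further: Gal4-VP16 expression switched on by copper sulfate through the metallothionein promoter; potency means the concentration at half of the fitted maximal effect; nearly all actives have a fitted effect of over 50% in size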
Numbers without * were called inactive; [ ] = remark or other dose. Rows were chosen to be rich in hits. Some 18% of all compounds tested hit in one or more screens of this group. Unless noted, the call rests on the fitted dose curve; in most records, active means well fitted curve in the direction sought with a large enough effect; inconclusive means small, poorly fitted or top-dose-only effect, or another doubt; inactive means no such curve, though single readings can be large; an effect the other way counts as inactive or inconclusive. Unless noted, on the % scale 0 is the no-effect control and ±100 the full control effect.

Screening CCCOc1cccc(C(=O)Nc2cccc3cccnc23)c1 returned LDHA inh -1, TDP1 cell noCPT inconclusive and DT40 TDP1 CPT 23µM*.
C=CC[C@]12C[C@@H](OC)C(=O)C=C1O[C@@H](c1ccc(OC)c(OC)c1)[C@H]2C was read as LDHA inh -2, IL1B secr inh 3, TDP1 cell noCPT inconclusive and DT40 TDP1 CPT 18µM*.
`COc1cc2[nH]c(=O)n(CCCCCC(=O)N3CCN(c4ccc(Cl)cc4)CC3)c(=O)c2cc1OC` gave LDHA inh -5, TDP1 cell noCPT 7.3µM* and DT40 TDP1 CPT inconclusive.
`COc1cccc(NC(=O)c2sc3nc4c(c(-c5ccco5)c3c2N)CCCCC4)c1` gave LDHA inh 3.
`Cc1ccc(NC(=O)c2cc(=O)c3cc(C)ccc3o2)c(C)c1` gave LDHA inh 6.
Screening CC(C)CN1CN(Cc2ccco2)CNC1=S returned LDHA inh 5, IL1B secr inh 20, TDP1 cell noCPT -3%, RORg inh 2.2µM*, DT40 TDP1 CPT -22% and Gal4-VP16 FLuc inconclusive.
`Cc1cc(Nc2cccc(Br)c2)c2ccccc2n1` gave LDHA inh -2, IL1B secr inh -91*, TDP1 cell noCPT 10µM* and DT40 TDP1 CPT 5.8µM*.
For CCOC(=O)C1CCN(S(=O)(=O)c2cccc(-c3cn4cc(Cl)ccc4n3)c2)CC1 the results were LDHA inh -4, IL1B secr inh -1, TDP1 cell noCPT inconclusive, RORg inh 27%, DT40 TDP1 CPT -20% and Gal4-VP16 FLuc -6%.
`COC(=O)c1cc(NC(=O)c2ccc(OC(F)F)cc2)c(F)cc1F` gave LDHA inh -22.
Screening Cc1cccc(-c2nnc(SCCC(=O)N3CCOCC3)o2)c1 returned LDHA inh -4, IL1B secr inh -2, TDP1 cell noCPT 5%, RORg inh inconclusive, DT40 TDP1 CPT 3% and Gal4-VP16 FLuc 7.1µM*.
Screening CC(Cc1cccc(F)c1)C(=O)N1CCC(C(=O)N2CCN(C)CC2)CC1 (configuration not stated) returned LDHA inh 12.
For O=C(Nc1ccccc1)c1ccc(=O)n(Cc2cccc(Cl)c2)c1 the results were LDHA inh -1, IL1B secr inh -22, TDP1 cell noCPT -11%, RORg inh 1%, DT40 TDP1 CPT 7% and Gal4-VP16 FLuc 1%[10 µM].
`COc1ccc(/C=N/n2c(-c3ccccc3)n[nH]c2=S)cc1` gave LDHA inh -5, IL1B secr inh -9, TDP1 cell noCPT inconclusive, RORg inh 5.6µM*, DT40 TDP1 CPT inconclusive and Gal4-VP16 FLuc 4.5µM*.
For Fc1ccc(N2CCN(Cc3csc4c3CCCC4)CC2)cc1 the results were LDHA inh 4.
For Cn1ccc2c(-c3ccc(F)cc3)cc3c(c21)C1CCC3C1 (configuration not stated) the results were LDHA inh -4, IL1B secr inh 16, TDP1 cell noCPT inconclusive and DT40 TDP1 CPT -26%.
Screening COc1ccc(-c2nn(-c3ccccc3)cc2/C=N/Nc2ccc3ccccc3n2)cc1OC returned LDHA inh -4, IL1B secr inh -25, TDP1 cell noCPT 4.1µM*, RORg inh 1.8µM*, DT40 TDP1 CPT 3.3µM* and Gal4-VP16 FLuc 5µM*.
`Cc1cc(C)c(NC(=O)C2=Cc3sc4c(c3CS2)CCCC4)c(C)c1` gave LDHA inh 0.
Screening CC(C)C(=O)Nc1cccc(NC(=O)Nc2cccc(Cl)c2)c1 returned LDHA inh 0.
`COc1ccc(S(=O)(=O)c2c(C)c(C)n(Cc3ccccc3)c2NC(=O)C(C)C)cc1` gave LDHA inh 9.
`Cc1c(Cl)cccc1NC(=O)c1nc2ccccc2nc1N1CCN(C)CC1` gave LDHA inh 0.
Screening O=C(O)Cc1cn(-c2ccccc2)nc1-c1ccc(Cl)cc1 returned LDHA inh -5, IL1B secr inh -2, TDP1 cell noCPT inconclusive, RORg inh 42%, DT40 TDP1 CPT inconclusive and Gal4-VP16 FLuc -8%.
For O=C(NCC1CCN(Cc2cccc(Cl)c2)CC1)Nc1ccccc1Cl the results were LDHA inh -3, IL1B secr inh -83*, TDP1 cell noCPT inconclusive, RORg inh -2%, DT40 TDP1 CPT -21% and Gal4-VP16 FLuc 10%.
Screening CCN1C(=O)CSc2ccc(C(=O)NC3CCCCC3)cc21 returned LDHA inh 0, IL1B secr inh 12, TDP1 cell noCPT 20µM*, RORg inh 40%, DT40 TDP1 CPT 35µM* and Gal4-VP16 FLuc -7%.
Screening CC(C)c1cc(C(=O)N/N=C/C=C/c2ccccc2)n[nH]1 returned LDHA inh -1, IL1B secr inh inconclusive, TDP1 cell noCPT 9%, RORg inh inconclusive, DT40 TDP1 CPT 13% and Gal4-VP16 FLuc 20µM*.
Screening COc1ccc(-c2cccc(N3CCN(c4ccccn4)CC3)n2)cc1OC returned LDHA inh -6, IL1B secr inh 29, TDP1 cell noCPT 18µM* and DT40 TDP1 CPT 16µM*.
CS(=O)(=O)N1CCN(CC(=O)Nc2sc3c(c2C#N)CCCC3)CC1 was read as LDHA inh -10.
COC(=O)/C(=N/Nc1ccccc1)N1CCCc2ccccc21 was read as LDHA inh 1, IL1B secr inh -27, TDP1 cell noCPT inconclusive, RORg inh -34%, DT40 TDP1 CPT inconclusive and Gal4-VP16 FLuc 1%.
For COc1ccc(NS(=O)(=O)c2ccc(-c3cc(C(F)(F)F)on3)s2)cc1OC the results were LDHA inh 11.
`CCC(CC)C(=O)N(C)c1c(C)nc2c(OCc3ccccc3OC)cccn12` gave LDHA inh -2, IL1B secr inh 25, TDP1 cell noCPT 15µM* and DT40 TDP1 CPT inconclusive.
For COc1cccc2sc(NNC(=O)C3COc4ccccc4O3)nc12 (configuration not stated) the results were LDHA inh 3, IL1B secr inh 46, TDP1 cell noCPT -19%, RORg inh 3.5µM*, DT40 TDP1 CPT -16% and Gal4-VP16 FLuc 10%.
